Assay [1] is described as follows: qHTS of pediatric cancer cell lines to identify multiple opportunities for drug repurposing: Primary screen for NB-EBc1 cells (AID 1347095). Also: potency is read from the fitted curve at half-maximal effect. Particulars: NB-EBc1 neuroblastoma viability, CellTiter-Glo luminescence, 48 h; series mostly up to 46 µM. Summed up:
(§1)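 Viability was measured as metabolically active cells after 48 hours of treatment, read by CellTiter-Glo luminescence. Compounds were tested at multiple final concentrations, giving concentration-response curves.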

Assay [2] is described as follows: qHTS of pediatric cancer cell lines to identify multiple opportunities for drug repurposing: Primary screen for SK-N-SH cells (AID 1347098). Also: nearly all actives have a fitted effect of over 65% in size. Also: potency is read from the fitted curve at half-maximal effect. Particulars: SK-N-SH viability, CellTiter-Glo luminescence, 48 h; series mostly up to 57 µM. Summed up:
(§2)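 Cells (500-1,000/well) rested 5 h, then received compounds for 48 h; metabolically active cells were measured by CellTiter-Glo luminescence. Final concentrations spanned up to 46 µM (MIPE, 11-point) or 0.59 nM-46 µM (NPC, 8-point) in primary screens, 11-point in follow-ups.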
Background: qHTS replaces the single test concentration by a dilution series.

Assay [3] is described as follows: qHTS of pediatric cancer cell lines to identify multiple opportunities for drug repurposing: Primary screen for NB1643 cells (AID 1347099). Also: nearly all actives have a fitted effect of over 50% in size. Particulars: NB1643 neuroblastoma viability, CellTiter-Glo luminescence, 48 h; series mostly up to 46 µM. In a few lines:
as §1

A short description of assay [4]: qHTS of pediatric cancer cell lines to identify multiple opportunities for drug repurposing: Primary screen for LAN-5 cells (AID 1347100). Also: potency is read from the fitted curve at half-maximal effect. Particulars: LAN-5 neuroblastoma viability, CellTiter-Glo luminescence, 48 h; series mostly up to 46 µM. Summed up: (§3)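 Cells (500-1,000/well) in growth media were settled 5 h at 37 degrees C, then given compounds for 48 h. Viability was read as CellTiter-Glo luminescence. Primary runs used MIPE at 11 points (0.78 nM-46 µM) and NPC at 8 points (0.59 nM-46 µM); follow-ups used 11 points.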

Assay [5] in a line: qHTS of pediatric cancer cell lines to identify multiple opportunities for drug repurposing: Primary screen for BT-12 cells (AID 1347101). Also: nearly all actives have a fitted effect of over 25% in size. Also: potency is read from the fitted curve at half-maximal effect. As to conditions: BT-12 viability, CellTiter-Glo luminescence, 48 h; series mostly up to 57.3 µM. Summed up: as §2
Assay [6] can be described thus: qHTS of pediatric cancer cell lines to identify multiple opportunities for drug repurposing: Primary screen for Rh18 cells (AID 1347102). Also: nearly all actives have a fitted effect of over 65% in size. Also: potency is read from the fitted curve at half-maximal effect. Particulars: Rh18 rhabdomyosarcoma viability, CellTiter-Glo luminescence, 48 h; series mostly up to 46 µM. Summed up: as §3
Assay [7] is described as follows: qHTS of pediatric cancer cell lines to identify multiple opportunities for drug repurposing: Primary screen for RD cells (AID 1347104). Also: nearly all actives have a fitted effect of over 55% in size. Also: potency is read from the fitted curve at half-maximal effect. As to conditions: RD rhabdomyosarcoma viability, CellTiter-Glo luminescence, 48 h; series mostly up to 46 µM. In a few lines:
as §1

Assay [8] is described as follows: qHTS of pediatric cancer cell lines to identify multiple opportunities for drug repurposing: Primary screen for MG 63 (6-TG R) cells (AID 1347105). Also: nearly all actives have a fitted effect of over 50% in size. Particulars: MG 63 (6-TG R) viability, CellTiter-Glo, 48 h; series mostly up to 46 µM. In a few lines:
as §1

A short description of assay [9]: qHTS of pediatric cancer cell lines to identify multiple opportunities for drug repurposing: Primary screen for control Hh wild type fibroblast cells (AID 1347106).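 Also: a drop in luminescence marks cytotoxicity and a rise apparent proliferation; nearly all actives have a fitted effect of over 55% in size.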 Particulars: Hh wild-type fibroblast viability, CellTiter-Glo luminescence, 48 h; series mostly up to 46 µM. In a few lines:
as §3

The nature of assay [10]: qHTS of pediatric cancer cell lines to identify multiple opportunities for drug repurposing: Primary screen for Rh41 cells (AID 1347108).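 Also: luminescence drop marks cytotoxic hits; nearly all actives have a fitted effect of over 70% in size.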 As to conditions: Rh41 rhabdomyosarcoma viability, CellTiter-Glo luminescence, 48 h; series mostly up to 46 µM. In a few lines: as §1
The nature of assay [11]: qHTS of pediatric cancer cell lines to identify multiple opportunities for drug repurposing: Primary screen for Saos-2 cells (AID 1347097). Also: potency is read from the fitted curve at half-maximal effect; nearly all actives have a fitted effect of over 40% in size. Particulars: Saos-2 viability, CellTiter-Glo ATP luminescence, 48 h; series mostly up to 46 µM. In a few lines:
as §1

Assay [12] in a line: qHTS of pediatric cancer cell lines to identify multiple opportunities for drug repurposing: Primary screen for OHS-50 cells (AID 1347103). Also: potency is read from the fitted curve at half-maximal effect; nearly all actives have a fitted effect of over 40% in size. Particulars: OHS-50 osteosarcoma viability, CellTiter-Glo luminescence, 48 h; series mostly up to 57.3 µM. Summed up: as §2
Assay [13] is described as follows: qHTS of pediatric cancer cell lines to identify multiple opportunities for drug repurposing: Primary screen for Rh30 cells (AID 1347107). Also: nearly all actives have a fitted effect of over 75% in size. As to conditions: Rh30 rhabdomyosarcoma viability, CellTiter-Glo luminescence, 48 h; series mostly up to 46 µM. In a few lines:
as §3

A short description of assay [14]: qHTS of pediatric cancer cell lines to identify multiple opportunities for drug repurposing: Confirmatory screen for A673 cells (AID 1347110).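 Also: potency is read from the fitted curve at half-maximal effect; cells exposed to compound for 48 h before the viability read; nearly all actives have a fitted effect of over 65% in size.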 As to conditions: A673 Ewing sarcoma cell viability; series mostly up to 45.9 µM. Summed up: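 Concentration-response curves came straight from titrations: 11 points (0.78 nM to 46 µM) for MIPE and several concentrations (0.59 nM to 46 µM) for NPC in primary, 11 points in follow-up. Readout: ATP luminescence at 48 h.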

The nature of assay [15]: qHTS of pediatric cancer cell lines to identify multiple opportunities for drug repurposing: Confirmatory screen for SK-N-MC cells (AID 1347111).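 Also: potency is read from the fitted curve at half-maximal effect; cells exposed to compound for 48 h before the readout; nearly all actives have a fitted effect of over 70% in size.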 Particulars: SK-N-MC cell viability; series mostly up to 45.9 µM. Summed up: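 Metabolically active cells were quantified by ATP-dependent luminescence (CellTiter-Glo, 15 min at room temperature) following 48 h treatment. Cells had been plated at 500-1,000 per well and settled for 5 h beforehand.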

A short description of assay [16]: qHTS of pediatric cancer cell lines to identify multiple opportunities for drug repurposing: Primary screen for U-2 OS cells (AID 1347096). Also: nearly all actives have a fitted effect of over 50% in size. Particulars: U-2 OS viability, CellTiter-Glo luminescence, 48 h; series mostly up to 46 µM. In a few lines: as §3

“And” between values parts separate entries of the source, which are not always exact repeats. Identical values can stand only once. Results filed as inconclusive are left out. The source made the active and inactive calls. Calls follow the shape of the dose curve; as a rule, active = well fitted curve in the direction sought with a large enough effect; inconclusive = small, poorly fitted or top-dose-only effect, or another doubt; inactive = no such curve, though single readings can be large; an effect the other way counts as inactive or inconclusive.

As for `CCC(C)(C)c1ccc(CC(C)CN2C[C@@H](C)O[C@@H](C)C2)cc1` (stereo not given in full), the Potency entry in [1], in assay [2], in [3], in [4], in assay [5] and in assay [6] was “inactive” throughout. Also, the Potency entry in assay [7], in [8], in [9] and in assay [10] was “inactive” in each case.
With `CN1CCCC(n2nc(Cc3ccc(Cl)cc3)c3ccccc3c2=O)CC1` (stereo not given), the Potency in assay [1] was 1.18 µM (active); in assay [11], 2.35 µM (active); in assay [2], 27.3 µM (active) and 4.82 µM (active); in assay [4], 0.662 µM (active); in assay [5], 2.73 µM (active); in assay [6], 1.48 µM (active). Besides, the Potency in assay [12] is 27.6 µM (active) and 968 nM (active); in assay [7] it was 5.9 µM (active); in assay [14], 9.27 µM (active); in [15] it was 23.3 µM (active). For the same compound, the Potency entry in assay [13] and in [10] was “inactive” each time.
`Cc1c(-c2ccc(O)cc2)n(Cc2ccc(OCCN3CCCCCC3)cc2)c2ccc(O)cc12`: the Potency result in assay [16], in assay [2], in [3], in assay [6], in assay [7] and in [9] was “inactive” throughout. In addition, the Potency result in assay [13] and in assay [10] was “inactive” each time.
Turning to `CC(C)(C)NC(=O)[C@H]1CC[C@H]2[C@@H]3CC[C@H]4NC(=O)C=C[C@]4(C)[C@H]3CC[C@]12C`, the Potency result in assay [16], in assay [6] and in assay [10] was “inactive” in each case. In addition, the Potency in assay [11] was 14.8 µM (active); in [12], 12.2 µM (active).

These data come from PubChem BioAssay (NCATS).
